# Source: PubChem BioAssay
# GIRK2 activator: Activators of human GIRK2-containing channels. P48051. activation (% efficacy), % for hits at 37.5 µM. 34,000 tested, under 10 active. HEK293 GIRK2/NPY4 cells, thallium flux fluorescence. AID 1259324;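 active means primary screen hit, no activity in plain HEK293 cells, and in GIRK2-only cells above 5% efficacy rising with concentration; inactive means the rest, including fluorescent compounds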;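 further: efficacy is normalized control-subtracted fluorescence 15 s after thallium addition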
# AMPAR-TARP mod: GluA2-stargazin AMPA receptor complex modulation | O88602+P19491 | 40,000 tested, 3.5% active | HEK293 GluA2+stargazin, membrane potential dye (FDSS), glutamate EC50; hits were called plate by plate, in both directions | calls only at 30 µM;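 active means any of four per-well response measures lying three or more SD from its plate-wide compound average, in either direction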
# Target sequence (O88602 whole entry, looked up): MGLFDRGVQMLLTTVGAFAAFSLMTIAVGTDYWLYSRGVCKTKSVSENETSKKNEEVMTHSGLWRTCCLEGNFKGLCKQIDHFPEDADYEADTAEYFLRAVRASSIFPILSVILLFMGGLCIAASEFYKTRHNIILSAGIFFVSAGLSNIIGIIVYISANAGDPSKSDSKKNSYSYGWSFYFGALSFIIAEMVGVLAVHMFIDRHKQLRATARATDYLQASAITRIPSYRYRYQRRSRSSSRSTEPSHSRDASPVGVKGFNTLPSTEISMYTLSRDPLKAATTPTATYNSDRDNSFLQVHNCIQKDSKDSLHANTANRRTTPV
# Target sequence (P19491 whole entry, looked up): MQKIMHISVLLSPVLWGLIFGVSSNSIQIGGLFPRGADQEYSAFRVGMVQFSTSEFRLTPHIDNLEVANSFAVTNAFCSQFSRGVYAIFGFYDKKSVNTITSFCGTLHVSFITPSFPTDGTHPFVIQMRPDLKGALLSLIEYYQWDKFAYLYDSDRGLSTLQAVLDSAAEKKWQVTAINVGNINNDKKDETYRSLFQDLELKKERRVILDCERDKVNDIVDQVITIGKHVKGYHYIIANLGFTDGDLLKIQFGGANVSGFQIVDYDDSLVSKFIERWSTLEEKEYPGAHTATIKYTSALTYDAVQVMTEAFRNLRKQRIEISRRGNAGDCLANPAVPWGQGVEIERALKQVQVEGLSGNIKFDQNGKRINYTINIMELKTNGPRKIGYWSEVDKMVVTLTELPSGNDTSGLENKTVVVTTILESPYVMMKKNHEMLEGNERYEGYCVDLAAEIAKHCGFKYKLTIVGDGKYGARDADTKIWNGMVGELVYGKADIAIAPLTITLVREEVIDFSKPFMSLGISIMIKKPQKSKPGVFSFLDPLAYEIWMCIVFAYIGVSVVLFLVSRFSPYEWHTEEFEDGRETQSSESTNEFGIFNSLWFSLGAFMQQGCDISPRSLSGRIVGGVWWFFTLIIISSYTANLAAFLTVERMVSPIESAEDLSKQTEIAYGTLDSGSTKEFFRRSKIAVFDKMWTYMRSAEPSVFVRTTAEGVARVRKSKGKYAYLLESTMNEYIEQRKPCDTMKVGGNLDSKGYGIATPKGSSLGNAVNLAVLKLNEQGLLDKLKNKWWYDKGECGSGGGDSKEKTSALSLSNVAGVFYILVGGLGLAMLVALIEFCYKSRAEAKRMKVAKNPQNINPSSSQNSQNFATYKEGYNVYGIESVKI
# Active calls of the source: *; i = inactive; . = no result shown; + = active, no number. This excerpt belongs to a sample that is enriched for hits.
SMILES,GIRK2 activator,AMPAR-TARP mod
O=C(NCc1n[nH]c(=O)c2ccccc12)c1ccc(Br)o1,i,i
O=C(NCCC(O)c1cccs1)c1ccc(S(=O)(=O)N2CCCC2)cc1 (centres undefined),i,i
Cc1ccc(C(CNC(=O)c2cccs2)N2CCOCC2)cc1 (centres undefined),i,i
C=CCN1CC(c2nc3ccccc3n2Cc2c(Cl)cccc2Cl)CC1=O (centres undefined),.,+
Cc1ccc(CNC(=O)CSc2nnc(-c3ccncc3)o2)cc1,i,i
COc1ccc(-c2ccc(=O)n(CCNS(=O)(=O)c3cc(OC)ccc3OC)n2)cc1,.,i
O=C(NCc1ccccc1)N1CCN(c2ccc3nnc(-c4ccco4)n3n2)CC1,i,+
CN1CCc2c(sc(NC(=O)c3c(F)cccc3F)c2-c2nc3ccccc3s2)C1,.,i
O=C(c1ccccc1Cl)N1CCC(c2nnc(-c3ccco3)o2)CC1,i,i
O=C(NCCc1ccc(Cl)cc1)C(=O)NC1CCCCCC1,i,i
COC(=O)c1ccc(NC(=O)c2nnn(-c3ccccc3)c2C)cc1,i,i
COc1cc(NC(=O)c2ccc(S(=O)(=O)c3ccc(Cl)cc3)nc2)cc(OC)c1OC,i,i
O=C1CC(c2nc3ccccc3n2CCOc2ccc(Cl)cc2)CN1Cc1ccccc1 (centres undefined),.,i
COc1ccc(S(=O)(=O)/N=C2/C=C(Nc3cccc(C)c3)C(=O)c3ccccc32)cc1,.,+
COc1ccc(S(=O)(=O)CC(=O)Nc2nc(-c3cc(Cl)ccc3Cl)cs2)cc1,i,i
COc1cn(CC(=O)NC2CCCC2)c(CSc2ccc(C)cc2)cc1=O,i,i
O=C(O)C1CCN(c2nnc(N3CCCCC3)c3ccccc23)CC1,i,i
COc1ccc2nc(-c3ccc(Cl)c(NC(=O)c4c(F)cccc4F)c3)cn2n1,i,.
CCOc1ccccc1-c1nc(COC(=O)c2nnn(-c3ccc(Cl)cc3)c2C)c(C)o1,.,+
Cc1cccc(CS(=O)(=O)NCC(c2ccccc2)N(C)C)c1 (centres undefined),i,i
O=S(=O)(NCC(O)c1ccc(C(F)(F)F)cc1)c1ccc(OC(F)(F)F)cc1 (centres undefined),.,+
Nc1nc(SCC(=O)Nc2ccccc2)ncc1S(=O)(=O)c1cccs1,i,.
COc1ccc(S(=O)(=O)NCCOc2ccc(-c3ccc(F)cc3)nn2)cc1,i,i
COc1cccc(C(CNC(=O)C2(c3cccs3)CCCC2)N2CCOCC2)c1 (centres undefined),i,+
CCc1ccc(S(=O)(=O)Nc2ccc3c(c2)N(C(=O)C(C)(C)C)CC3)s1,i,+
SMILES,GIRK2 activator,AMPAR-TARP mod
Cc1cc(C)c(S(=O)(=O)NC(C)C)cc1N(C)S(=O)(=O)c1ccccc1,.,+
Cc1cnc2c(c1SCC(=O)N1CCN(c3ccccc3)CC1)c(=O)n(C)c(=O)n2C,i,+
CN1C(=O)Cc2cc(NC(=O)Nc3cccc(Cl)c3)ccc21,i,+
COc1cccc(-n2c(SCc3nc(-c4ccccc4)no3)nc3ccsc3c2=O)c1,i,i
COc1ccc(CC(C)(O)CN)cc1 (centres undefined),i,i
CC(=O)c1sc(NC(=O)c2ccc(S(=O)(=O)C(C)C)cc2)nc1C,.,+
CC(C)N(C(=O)C(=O)c1c[nH]c2ccccc12)C(C)C,.,i
CC(=O)Nc1ccc(NC(=O)c2ccc(=O)n(Cc3ccccc3Cl)c2)cc1,i,i
COc1ccc(S(=O)(=O)/N=C2/C=C(Nc3ccc(C)cc3)C(=O)c3ccccc32)cc1,.,+
C=CCN1C(=O)/C(=C\C=C2/SCCN2C)SC1=S,.,+
CCOc1cccc2cc(C(=O)N3CCCC3)oc12,i,i
CCOC(=O)NCc1nc2ccccc2n1Cc1c(F)cccc1Cl,.,i
O=C(CCCS(=O)(=O)c1ccc(Cl)cc1)Nc1nc(-c2cc([N+](=O)[O-])cs2)cs1,.,i
O=C(CSc1nc(-c2ccco2)cc(C(F)(F)F)n1)N1CCCCCC1,.,+
Cc1ccc(C)c(Sc2cc(N3CCC(C(=O)NCC4CCCO4)CC3)ncn2)c1 (centres undefined),i,+
COc1ccccc1Cc1noc(C2CN(C(=O)CCS(=O)(=O)c3ccccc3)C2)n1,i,.
O=c1[nH]nc(SCc2cc(=O)n3ccccc3n2)n2nc(-c3ccco3)cc12,i,.
O=C1CC(c2nc3ccccc3n2Cc2ccccc2F)CN1Cc1ccccc1 (centres undefined),.,+
CCc1cccc2sc(N(CCN3CCOCC3)C(=O)c3ccnn3C)nc12,i,.
O=C1CC2(CCN(C(=O)c3ccc(-c4ccccc4)cc3)CC2)Oc2ccccc21,.,i
CCN(C1CCCCC1)S(=O)(=O)c1cc(C(C)C)c(C)cc1OC,.,+
COc1ccc(NC(=O)C(C)Sc2nnnn2-c2ccc(OC)cc2)cc1 (centres undefined),.,i
O=C(/C=C/c1cccc([N+](=O)[O-])c1)N(CCN1CCOCC1)c1nc2ccc(F)cc2s1,.,+
CCN1C(=O)Cc2cc(NC(=O)Nc3cc(OC)c(OC)c(OC)c3)ccc21,i,i
CC(C)CCN1C(=O)C(C)(C)COc2ccc(NC(=O)COc3ccccc3)cc21,.,+
SMILES,GIRK2 activator,AMPAR-TARP mod
COc1cc(C)c(C)cc1S(=O)(=O)NCC1CCN(C(=O)/C=C/c2ccco2)CC1,i,i
O=C(CCCCn1c(=O)[nH]c2ccccc2c1=O)NC1CCCCCC1,i,i
COC(=O)c1sccc1S(=O)(=O)N(CC(=O)Nc1cc(C)ccc1C)c1ccc(Cl)cc1,i,i
Cc1noc(CNC(=O)CCSc2ccccc2)n1,i,.
COc1cccc(C(=O)CSc2cc(N3CCOCC3)ncn2)c1,i,i
O=C1c2ccccc2C(O)(Cc2ccccc2)N1CCCN1CCOCC1 (centres undefined),.,i
CCOCCN1N=C(c2ccc(F)cc2)Cn2c1nc1c2c(=O)n(C)c(=O)n1C,.,i
O=C(NCCCn1cccc1)c1cc(-c2ccccc2)n[nH]1,i,i
COc1cc(C)c(C)cc1S(=O)(=O)NCC1(O)CCOCC1,i,.
CSc1ccccc1NC(=O)Cn1c(-c2cnccn2)nc2ccccc21,i,+
COc1cc(-c2nnc(NC(=O)c3ccc(OC(C)C)cc3)o2)cc(OC)c1OC,.,i
Cc1ccc(-n2ncc3c(=O)n(CC(=O)N4CCCCCC4)cnc32)cc1C,.,i
CN(C1CCCC1)S(=O)(=O)c1ccc(C(=O)Nc2nc3cc4c(cc3s2)OCO4)cc1,.,i
Cc1cc(C)c(S(=O)(=O)NCC2CCN(C3CCCC3)CC2)cc1C,i,i
Cc1cc(C)c2c(n1)sc1c(=O)n(CC(=O)Nc3ccc(Cl)cc3)cnc12,i,i
CSc1ncccc1C(=O)N1CCC(CNC(=O)c2cc(Cl)cc(Cl)c2)CC1,i,i
CCN1CCN(c2nc3c(c(=O)[nH]c(=O)n3C)n2CC(O)COc2ccc(Cl)cc2)CC1 (centres undefined),.,+
